The text below walks through data of the supplement of paper PMC6555819.

For one assay, the system named is PPARg homodimer (NR concentration 180 nM). Kind of assay: PBM binding z-score (relative to random genomic background probes); higher = stronger binding; sequences stand for … in GC…GCGATTGACAGCGTAGAATGAAGG
In short, it runs like this:
(§1)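 Probes were double-stranded and carried 34-nt variable regions with direct-repeat seeds, single-nucleotide variants, half-site ablations and random human genomic background sequences, printed on custom Agilent 4×180K protein-binding microarrays. Arrays were incubated 1 h with ligand-free nuclear receptor dimers in PBS pH 7.4, 2% milk, 0.02% Triton X-100, 1 mM DTT, 0.2 mg/mL BSA and 0.4 mg/ml salmon testes DNA. Antibodies against each partner (one per run) detected binding, and scanned fluorescence was regression-normalized. Binding z-scores use the random background probes as reference.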
Consider GCGACTAGGGCATCAGCAGGTTACCATAACTTAA, for which the PBM binding z-score was found to be 0.128.

As for GATACAGTGTCAAGGCCAGAGTACGCGTATTGAT, the PBM binding z-score amounted to 0.275.

Consider GCGACTGGGGCATCAGCAGGTTTCCATAACTTAA, for which the PBM binding z-score is 0.145.

CCGACTGGGGCATAAGGTTACCCTAAGCCAGCCC: the PBM binding z-score is -0.0921.

As to AATACAGGGTCATCGTAGGCCAGCGTACGCACAG, the PBM binding z-score was found to be 1.67.

Take GCGACTGGGGCATCAGCAGATTACCATAACTTAA: the PBM binding z-score is -0.0673.

As to GGACCGAGGGCAAAGTTGATAGCATCTGTCGACG, the PBM binding z-score amounted to 0.198.

In the case of CGGACTAGGTCATTGACAGGACAGTGAATAGTAA, the PBM binding z-score stood at 1.1.

Sequence CGTCAAAGTTTAACTAAGGTAACGTAAAGCACGC displayed a PBM binding z-score of 0.901.

With ATATGTAGGTTAGCTGGGGTCATACAGACTAGGC, the PBM binding z-score came to 2.67.

GCGGCTAGGTCAACTGATGGTCAGCTAAAGCTCG yielded a PBM binding z-score of 1.76.

CAGCCTAGGTCATGGCCAGTATAGGAGGAACGTT came in with a PBM binding z-score of 1.72.

The sequence CCTAGTTGGTCAAGGCCACACACGCTATAGGTAC gave a PBM binding z-score of 1.

With CCTTACGGGTCAACGTTATAGCACGGGTGGTACG, the PBM binding z-score turned out to be 1.79.

TCTTGTAGATCAAACAGGTTAAGAAAGCCTGAGT: the PBM binding z-score was -0.369.

For the sequence CCTAGTTGGTCAGGAGGTCACACTCCGGATATGA, the PBM binding z-score amounted to 4.17.

For the sequence TCTAGCAGGCGAGAGGGTCACTCAAGAGGTACGG, the PBM binding z-score turned out to be 0.125.

Consider CGAACGAGGGCATGAGTTGATAGCGAATGCCGAT, for which the PBM binding z-score amounted to 0.483.

On to TCATATAGGTAAAAGGTGAAAGTAGGTGTGGTAA, for which the PBM binding z-score was 2.38.

Sequence ACAGACAGGTGAGTGAAGGTAGCTCAGCTGGACG came in with a PBM binding z-score of -0.296.

In the case of CAAACTAGGTCACAGAGGTCAAAGACCGTGCGTA, the PBM binding z-score is 5.75.

Sequence TGTCAAAGTTCAAAGGTAACGGAAGTATCCACAC registered a PBM binding z-score of 3.69.

The sequence CATTACGGGTCACGAGGTTATAGCACGACGAGCG registered a PBM binding z-score of 4.62.

On to ATCTCTAGGTAAAGTTCAGTTAAAGATCGATAGA, for which the PBM binding z-score was determined as 2.02.

As for CCTACGGGGCCATTCAGAGGTCATTGATCATATG, the PBM binding z-score was 4.06.

In the case of AGAATGAGGTTAATATCAGGGAAACAGAATACAT, the PBM binding z-score is 0.975.

As for CCGACTGGGCCAAGGTCATTGATCAGTCAAAGCA, the PBM binding z-score came to 2.42.

CCTCAGAGGACAGAAGGTCAGAGCTGTCCGCTTT registered a PBM binding z-score of 1.69.

CGAACTAGGTCATCCAGGAAAGTGAATACATTGA: the PBM binding z-score was found to be 1.98.

ACTATTAGTTGAGACGAGTGCAACCGATAGGTTG had a PBM binding z-score of 0.204.

As for GCTTACGGGTCAAAGGTTATAGCGTGAATAGAAT, the PBM binding z-score worked out at 2.67.

In turn, ACTATTAGTTGACTTAGGGCAACCGGTACGACGC yielded a PBM binding z-score of 0.403.

AGATTGAGGTTATACGTAGATCAGGGAAGAAAGT: the PBM binding z-score amounted to 0.726.

In turn, CCTACTAGGTCAATGGTCAGCTAAAGCAGCTCGC came in with a PBM binding z-score of 2.62.

Consider ATCTGTAGGTAACAAGTTCAGTGAAAGAGAGGAC, for which the PBM binding z-score was 1.16.

In the case of CAAACTAGGTCAACAGGTCAAAGTCCGCTTCCCG, the PBM binding z-score is 4.14.

Turning to TCTCGGAGGACACGAAAGGTTAGAGCTCGACATC, the PBM binding z-score stood at 0.402.

GCTTGTATATCAAGGTTAAGAAAGACTAAGCTAA came in with a PBM binding z-score of -0.0686.

Sequence TCCGCTAGGTCAACGATGGTCAGCTAATCTGCTA yielded a PBM binding z-score of 0.617.

As to CCTATGAGTTGACCATAAGGGCAACCGAAGCTCG, the PBM binding z-score amounted to 1.05.

In a further assay the test system is PXR:RXRa (NR concentration 270 nM, RXRa partner concentration 90 nM). Described as above. In short, it runs like this: as §1
GCGACTAGGGCATCAGCAGGTTACCATAACTTAA displayed a PBM binding z-score of -0.0606.

Take GATACAGTGTCAAGGCCAGAGTACGCGTATTGAT: the PBM binding z-score is -0.0079.

GCGACTGGGGCATCAGCAGGTTTCCATAACTTAA showed a PBM binding z-score of -0.54.

CCGACTGGGGCATAAGGTTACCCTAAGCCAGCCC gave a PBM binding z-score of 0.213.

Sequence AATACAGGGTCATCGTAGGCCAGCGTACGCACAG displayed a PBM binding z-score of 4.77.

On to GCGACTGGGGCATCAGCAGATTACCATAACTTAA, for which the PBM binding z-score is -0.385.

GGACCGAGGGCAAAGTTGATAGCATCTGTCGACG: the PBM binding z-score stood at 1.04.

For CGGACTAGGTCATTGACAGGACAGTGAATAGTAA, the PBM binding z-score came to 1.6.

CGTCAAAGTTTAACTAAGGTAACGTAAAGCACGC displayed a PBM binding z-score of 1.45.

Sequence ATATGTAGGTTAGCTGGGGTCATACAGACTAGGC displayed a PBM binding z-score of 6.28.

In turn, GCGGCTAGGTCAACTGATGGTCAGCTAAAGCTCG showed a PBM binding z-score of 1.59.

The sequence CAGCCTAGGTCATGGCCAGTATAGGAGGAACGTT came in with a PBM binding z-score of 1.53.

CCTAGTTGGTCAAGGCCACACACGCTATAGGTAC showed a PBM binding z-score of 0.291.

Turning to CCTTACGGGTCAACGTTATAGCACGGGTGGTACG, the PBM binding z-score came out at 3.18.

Sequence TCTTGTAGATCAAACAGGTTAAGAAAGCCTGAGT displayed a PBM binding z-score of 0.754.

Sequence CCTAGTTGGTCAGGAGGTCACACTCCGGATATGA registered a PBM binding z-score of 4.23.

Sequence TCTAGCAGGCGAGAGGGTCACTCAAGAGGTACGG came in with a PBM binding z-score of 1.47.

CGAACGAGGGCATGAGTTGATAGCGAATGCCGAT had a PBM binding z-score of 0.461.

TCATATAGGTAAAAGGTGAAAGTAGGTGTGGTAA came in with a PBM binding z-score of 2.11.

For the sequence ACAGACAGGTGAGTGAAGGTAGCTCAGCTGGACG, the PBM binding z-score was -0.618.

CAAACTAGGTCACAGAGGTCAAAGACCGTGCGTA: the PBM binding z-score came to 6.86.

With TGTCAAAGTTCAAAGGTAACGGAAGTATCCACAC, the PBM binding z-score amounted to 5.74.

Sequence CATTACGGGTCACGAGGTTATAGCACGACGAGCG gave a PBM binding z-score of 4.8.

As to ATCTCTAGGTAAAGTTCAGTTAAAGATCGATAGA, the PBM binding z-score worked out at 2.33.

The sequence CCTACGGGGCCATTCAGAGGTCATTGATCATATG came in with a PBM binding z-score of 5.55.

Sequence AGAATGAGGTTAATATCAGGGAAACAGAATACAT registered a PBM binding z-score of 1.2.

For the sequence CCGACTGGGCCAAGGTCATTGATCAGTCAAAGCA, the PBM binding z-score stood at 3.48.

In turn, CCTCAGAGGACAGAAGGTCAGAGCTGTCCGCTTT gave a PBM binding z-score of 1.66.

Turning to CGAACTAGGTCATCCAGGAAAGTGAATACATTGA, the PBM binding z-score worked out at 1.58.

As for ACTATTAGTTGAGACGAGTGCAACCGATAGGTTG, the PBM binding z-score was determined as 1.96.

In turn, GCTTACGGGTCAAAGGTTATAGCGTGAATAGAAT gave a PBM binding z-score of 5.96.

As for ACTATTAGTTGACTTAGGGCAACCGGTACGACGC, the PBM binding z-score came out at 0.35.

Turning to AGATTGAGGTTATACGTAGATCAGGGAAGAAAGT, the PBM binding z-score stood at 1.23.

For the sequence CCTACTAGGTCAATGGTCAGCTAAAGCAGCTCGC, the PBM binding z-score is 1.26.

For ATCTGTAGGTAACAAGTTCAGTGAAAGAGAGGAC, the PBM binding z-score came out at 1.58.

In turn, CAAACTAGGTCAACAGGTCAAAGTCCGCTTCCCG showed a PBM binding z-score of 4.32.

TCTCGGAGGACACGAAAGGTTAGAGCTCGACATC: the PBM binding z-score worked out at 0.853.

Sequence GCTTGTATATCAAGGTTAAGAAAGACTAAGCTAA registered a PBM binding z-score of 0.625.

Take TCCGCTAGGTCAACGATGGTCAGCTAATCTGCTA: the PBM binding z-score worked out at 1.19.

For CCTATGAGTTGACCATAAGGGCAACCGAAGCTCG, the PBM binding z-score came out at 1.1.
